Assay results from PubChem BioAssay (NCATS).
Records with an inconclusive call do not appear. Calls of active or inactive are those of the source. Calls follow the shape of the dose curve; as a rule, active = well fitted curve in the direction sought with a large enough effect; inconclusive = small, poorly fitted or top-dose-only effect, or another doubt; inactive = no such curve, though single readings can be large; an effect the other way counts as inactive or inconclusive.

Columns and labels:
[1] = Cytometric Cell-Based qHTS for Inhibitors of the mTORC1 Signaling Pathway in MEF (Tsc2-/-, p53-/-) Cells (AID 2660);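 also: Tsc2 and p53 null MEFs carrying empty vector with compound for 24 h; percent of cells above a phospho-rpS6 to PI ratio cutoff in each well; series mostly up to about 38 µM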
In short: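 Percent of cells positive for normalized phospho-S6 staining is reported, with the cutoff set from rapamycin (7.5 nM) versus DMSO wells. Tsc2-/-, p53-/- MEFs received compound for 24 hrs.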

[2] = High Content Imaging Cell-Based qHTS for Inhibitors of the mTORC1 Signaling Pathway in MEF (Tsc2-/-, p53-/-) Cells (AID 2666);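 also: percent of cells scored positive for phospho-rpS6 Ser235/236 immunostaining by imaging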
In short: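 Tsc2-/-, p53-/- MEFs (empty-vector stable) grown in DMEM + 10% FBS were exposed to compounds for 24 hrs at 37 degree Celsius, fixed, and stained with Alexa-488 anti-phospho-rpS6 Ser235/236 plus Hoechst. Imaging gave the percentage of positive cells per well.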

[3] = High Content Imaging Cell-Based qHTS for Inhibitors of the mTORC1 Signaling Pathway in MEF Cells (AID 2667);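 also: Tsc2-/- p53-/- MEFs stably re-expressing wild-type Tsc2 exposed 24 h; series mostly up to about 38 µM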
In short: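 Tsc2-/-, p53-/- MEFs stably re-expressing WT Tsc2, grown in DMEM + 10% FBS, were treated with compounds for 24 hrs at 37 degree Celsius, fixed, and stained with Alexa-488 phospho-rpS6 Ser235/236 antibody plus Hoechst; results given as % positive cells.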

[4] = Cytometry Cell-Based qHTS for Inhibitors of the mTORC1 Signaling Pathway in MEF cells (AID 2668);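 also: Tsc2-/- p53-/- mouse embryonic fibroblasts stably re-expressing wild-type Tsc2; percent cells positive for phospho-rpS6 Ser235/236 relative to propidium iodide stain; series mostly up to about 38 µM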
In short: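 Phospho-rpS6 (Ser235/236) immunofluorescence over PI signal, scored as % positive cells using thresholds from 7.5 nM rapamycin and DMSO wells, after 24 h compound exposure of WT-Tsc2-rescued Tsc2-/-, p53-/- MEFs. PI cell count recorded for viability.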

Measured: Potency

CSc1ccccc1N1CCN(CCCCCC(=O)NC2CCCc3ccccc32)CC1 (stereo not given)
inactive: [1] | [2]

Cc1nc2sccn2c(=O)c1CCN1CCC(=C(c2ccccc2)c2ccc(F)cc2)CC1
inactive: [1] | [2] | [3]

CN(C)CCCO[C@@H]1[C@H]2OC(C)(C)O[C@H]2O[C@@H]1[C@H](O)CO
inactive: all assays above

C[N+]1(C)CCC(OC(=O)C(c2ccccc2)c2ccccc2)CC1
inactive: [1] | [2] | [3]

CCCCCCCCc1ccc(-c2ccc(C(=O)O)cc2)cc1
inactive: [1] | [2] | [3]

Nc1nc(Cl)nc2c1ncn2[C@@H]1O[C@H](CO)[C@@H](O)[C@H]1O
inactive: [1] | [2] | [3]

Cc1ccc(S(=O)(=O)/C=C/C#N)cc1
inactive: [1] | [2] | [3]

CCC1C(=O)OCC1Cc1cncn1C (stereo not given)
inactive: all assays above

COc1cc(SC)ccc1C(=O)N1CCC(Cc2ccccc2)CC1
inactive: [1] | [2] | [3]

NC(=O)C1=CN(C2OC(COP(=O)(O)OP(=O)(O)OC[C@H]3O[C@@H](n4cnc5c(N)ncnc54)[C@H](OP(=O)(O)O)[C@@H]3O)C(O)C2O)C=CC1 (stereo not given in full)
inactive: all assays above

CN1CC(=O)N/C1=N/C(=O)Nc1cccc(Cl)c1
inactive: all assays above

CO/N=C(\C(=O)N[C@@H]1C(=O)N2C(C(=O)O)=C(COC(C)=O)CS[C@H]12)c1csc(N)n1
inactive: all assays above
